Screening results as filed in PubChem BioAssay.
Only some compounds are listed: those with a hit (about 4.1% of all), similar ones and a draw of the others.
UHRF1 binding – blocks human UHRF1 binding to methylated DNA; Q96T88; UHRF1 binding to methylated oligo, TR-FRET; inhibition, % at 4.4 µM; hit rate 0.75% among 370,000; AID 687016; in the data active means inhibition above about 21%;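 further: UHRF1 SRA domain binding a hemimethylated CpG hairpin DNA probe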
PRMT1 inh – inhibitors of human PRMT1 | Q99873 | recombinant PRMT1, activity-based probe fluorescence polarization | inhibition, % at 2.79 µM | hit rate 1.3% among 370,000 | AID 652257;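 active means inhibition above about 21% made by adding two undisclosed values, limit read from the data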
rCAG binder – molecules binding r(CAG) RNA repeats; inhibition, % at 3 µM; r(CAG) RNA repeat, TO-PRO-1 dye displacement fluorescence; AID 651821; hit rate 1.3% among 370,000;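 active means inhibition above the plate cutoff, the mean of all test compounds on that plate plus 3 SD, cut at about 35% in these data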;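 further: higher means more dye released from RNA so lower well fluorescence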
LEDGF integ inh – blocks HIV-1 LEDGF/p75-dependent DNA integration | inhibition, % at 3.7 µM | hit rate 0.64% among 370,000 | TR-FRET IN-LEDGF/p75 DNA integration, Eu/Cy5;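 active means inhibition above the screen-wide mean plus 3 SD, cut at about 13% in these data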;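 further: signal is the Cy5 over europium emission ratio at 671 and 618 nm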
ABHD5-PLIN5 inh – inhibitors of human ABHD5-perilipin-5 interaction; Split G. princeps luciferase complementation, luminescence, 4 h; inhibition, % at 4 µM; hit rate 0.78% among 360,000; AID 602281;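 active means inhibition above the mean inhibition across every tested compound plus 3 SD, cut at about 22% in these data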
MBD2 inh – MBD2-methylated oligo binding inhibition. Q9UBB5. TR-FRET, MBD2 binding to methylated oligonucleotide. inhibition, % at 4.4 µM. hit rate 0.31% among 370,000; in the data active means inhibition above about 13%
Target sequence (Q9UBB5 whole entry, looked up): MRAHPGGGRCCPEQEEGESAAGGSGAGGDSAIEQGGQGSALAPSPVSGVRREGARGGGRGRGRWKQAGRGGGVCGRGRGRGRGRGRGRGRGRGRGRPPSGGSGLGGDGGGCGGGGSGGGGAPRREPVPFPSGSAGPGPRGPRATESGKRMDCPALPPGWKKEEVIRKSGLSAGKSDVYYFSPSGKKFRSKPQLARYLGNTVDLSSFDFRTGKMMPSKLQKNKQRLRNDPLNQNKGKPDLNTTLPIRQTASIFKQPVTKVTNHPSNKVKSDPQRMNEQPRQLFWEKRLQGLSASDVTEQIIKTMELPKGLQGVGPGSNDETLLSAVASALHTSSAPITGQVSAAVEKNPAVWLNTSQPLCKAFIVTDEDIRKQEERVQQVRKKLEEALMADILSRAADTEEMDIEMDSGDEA
rCAG binder conf – r(CAG) RNA repeat binding, confirmation; hit rate 70% among 4,300; shares compounds with rCAG binder; inhibition, % at 3 µM; TO-PRO-1 dye displacement fluorescence;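 active means inhibition above a per-plate cutoff, the mean inhibition of sample wells plus 3 SD, cut at about 35% in these data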;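 further: loss of TO-PRO-1 fluorescence as compound displaces dye from 1x1 AA loop RNA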
DNA CAG counter – counter-screen for rCAG RNA binders: DNA CAG dye complex inhibitors | shares compounds with rCAG binder | d(CAG) DNA oligo TO-PRO-1 dye displacement, fluorescence | inhibition, % at 3 µM | hit rate 94% among 4,300;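 active means inhibition above its plate's cutoff, the mean test-well inhibition plus 3 SD, cut at about 4.8% in these data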;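 further: hits displace the dye from DNA and so lower well fluorescence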
DNA CAG DR – DNA CAG dye complex inhibition, dose response counter-screen. IC50, µM. AID 686960. DNA CAG/GTC duplex TO-PRO-1 dye displacement fluorescence. shares compounds with rCAG binder. hit rate 20% among 250; in the data active means IC50 below about 10 µM
Each line names hits and unclear results; the compound was inactive in the other large screens (follow-up assays come after a bar, where shown).

CC(NC(=O)CN1c2cccc3cccc(c23)S1(=O)=O)c1ccc(S(N)(=O)=O)cc1 (configuration not stated)	rCAG binder 40.4 | rCAG binder conf inactive | DNA CAG counter 10.3
COc1cc(C2CC(=O)N3CN(Cc4ccco4)CSC3=C2C#N)ccc1OCc1ccccc1 (configuration not stated)	rCAG binder 42 | rCAG binder conf inactive | DNA CAG counter 9.8
CC1(C(=O)NS(=O)(=O)c2ccc3ccccc3c2)CCN1C(=O)CC1CCCCC1 (configuration not stated)	rCAG binder 39.0 | rCAG binder conf 57.4 | DNA CAG counter 20.4
Cc1ccccc1NN=Nc1nc2c([nH]1)c(=O)n(C)c(=O)n2C	none
C[C@H]1[C@@H](NC(=O)C(c2ccccc2)c2ccccc2)CC[C@@]23CCCN2C(=O)CCC[C@@H]13	none (no result: rCAG binder, ABHD5-PLIN5 inh)
COc1ccc(C(=O)Nc2cccc(/C=C(\CCC(=O)O)c3nc4ccccc4s3)c2)cc1	rCAG binder 62 | rCAG binder conf 76 | DNA CAG counter 38
Cc1ccc(S(=O)(=O)N/N=C/c2ccc(OS(=O)(=O)c3ccc(C)c([N+](=O)[O-])c3)cc2)cc1	rCAG binder 35 | rCAG binder conf 50 | DNA CAG counter 15
CCOC(=O)c1sc(N2C(=O)C(O)=C(C(=O)c3ccco3)C2c2ccc(C)o2)nc1C (configuration not stated)	rCAG binder 43.8 | rCAG binder conf 59.3 | DNA CAG counter 21.1
CC(C)(C)c1ccc(-c2cc(NC(=O)Cc3c[nH]c4ccccc34)ccc2Nc2cccnc2)cc1	none (no result: ABHD5-PLIN5 inh)
CS(=O)(=O)N1CCC(C(=O)NCC2COc3ccccc3O2)CC1 (configuration not stated)	none (no result: ABHD5-PLIN5 inh)
CC(=O)Nc1cccc(C(=O)Nc2cccc3ncccc23)c1	none
O=C(O)c1cc(-c2ccco2)nn1-c1ccc(Cl)cc1	none
COc1ccc(C(=O)NNC(=O)C(=O)/C=C(\O)c2ccc(C)cc2)cc1	rCAG binder 47.1 | rCAG binder conf inactive | DNA CAG counter 10.8
Cc1cccc(Nc2nc(OCC#N)nc(N(C)C)n2)c1	none
CCOc1ccc2sc(NS(=O)(=O)c3ccc(OC)c(OC)c3)nc2c1	rCAG binder 52.1 | rCAG binder conf inactive | DNA CAG counter 5.9
C=CCNC(=O)CN(C(=O)Cc1cccc(OC(F)(F)F)c1)c1cccc(Br)c1	none (no result: ABHD5-PLIN5 inh)
COc1ccc(-c2nc(SCc3ccc(C#N)cc3)[nH]c(=O)c2C#N)cc1	none
CCCCc1nnn2c1C1c3cc(Br)ccc3CCN1C(=O)C2 (configuration not stated)	none (no result: ABHD5-PLIN5 inh)
Oc1ccc(Cl)cc1N=Cc1sc2ccccc2c1Cl	none
Cc1ccc(S(=O)(=O)Nc2cc(-c3ccccc3)nn2C)cc1Cl	rCAG binder 56.6 | rCAG binder conf 38.0 | DNA CAG counter 9.9
O=C(O)c1ccccc1NC(c1ccccc1)c1ccc(Cl)cc1 (configuration not stated)	rCAG binder 58.2 | rCAG binder conf 54.4 | DNA CAG counter 11.5 | DNA CAG DR inactive
CCc1ccc(NC(=O)CN(c2ccc(OC)cc2)S(=O)(=O)c2c(C)[nH]c(=O)[nH]c2=O)cc1	rCAG binder 40 | rCAG binder conf inactive | DNA CAG counter inactive
COc1cc(O)c(C(=O)O)c(CCc2ccccc2)c1	none
CC(OC(=O)c1cccc(S(=O)(=O)Nc2cccc(C(F)(F)F)c2)c1)C(=O)Nc1ccc2c(c1)OCCO2 (configuration not stated)	rCAG binder 37.5 | rCAG binder conf 36.0 | DNA CAG counter 8.0
COc1ccccc1N=c1oc2cc(O)ccc2cc1C(N)=O	rCAG binder 40 | rCAG binder conf inactive | DNA CAG counter inactive
CCOC(=O)C1=C(CSc2nc(C)cc(C)c2C#N)OC(N)=C(C#N)C1c1ccccc1 (configuration not stated)	none
CCc1cccc(OCC(=O)Nc2ccc(C(=O)O)cc2NC(=O)COc2cccc(CC)c2)c1	rCAG binder 78.0 | rCAG binder conf 71.5 | DNA CAG counter 35.5
N#C/C(=N\Nc1ccc(Cl)c(Cl)c1)C(=O)C1CC1	rCAG binder 52 | rCAG binder conf 55 | DNA CAG counter 17
CC(=O)C(Sc1nc(N(C)C)nc(N(C)C)n1)C(=O)Nc1ccccc1 (configuration not stated)	none
COC(=O)[C@]12C[C@H](CC(=O)NCCCCc3ccccc3)C(=O)N(Cc3cccc4ccccc34)C1=C[C@H](C1CCCC1)O[C@@H]2C	none (no result: ABHD5-PLIN5 inh)
O=[N+]([O-])c1ccc(N=Nc2ccc(O)cc2O)cc1	none
Cc1ccnc(NS(=O)(=O)c2cccs2)c1	none
CN(Cc1ccco1)C(=O)CN1C(=O)C2(OCCCO2)c2ccccc21	none (no result: ABHD5-PLIN5 inh)
Cc1nn(-c2cccc(Cl)c2)c2nc(-c3ccco3)cc(C(=O)O)c12	rCAG binder 71.7 | rCAG binder conf 77.4 | DNA CAG counter 39.7
NC1=NC(=O)/C(=C/c2ccccc2OCC(=O)Nc2ccc(F)cc2)S1	none
COc1ccccc1-c1nnc(Nc2nc3c(OC)cccc3s2)o1	rCAG binder 53 | rCAG binder conf 58 | DNA CAG counter 20
C=CCN1[C@@H](CC(C)C)COc2cc(N3CCSCC3)ccc2S1(=O)=O	none (no result: ABHD5-PLIN5 inh)
O=C(Nc1ccc(N2C(=O)C3C4C=CC(C4)C3C2=O)cc1)Nc1nnc(C(F)(F)F)s1 (configuration not stated)	rCAG binder 55 | rCAG binder conf 40 | DNA CAG counter 16
O=C(O)COc1ccc(/C=N/NC(=O)c2cn(-c3ccccc3)nc2-c2ccccc2)cc1	rCAG binder 43 | rCAG binder conf 35 | DNA CAG counter 10
COc1ccc(C(=O)C(=O)N2CCN(C(=O)c3ccccc3C(F)(F)F)CC2)cc1OC	none (no result: ABHD5-PLIN5 inh)
O=C(O)/C(=C\c1ccc(C(F)(F)F)cc1)c1ccc(S(=O)(=O)N2CCCC2)s1	rCAG binder 37 | rCAG binder conf inactive | DNA CAG counter 5.5
C/C(=C/c1nc(N)n(Cc2ccccc2)c1Cc1ccccc1)Cn1[nH]c(=O)n(-c2ccccc2)c1=O	none (no result: ABHD5-PLIN5 inh)
COc1cccc(-c2nnc(Nc3nc4c(F)cccc4s3)o2)c1	rCAG binder 73 | rCAG binder conf 67 | DNA CAG counter 23
COc1ccc(S(=O)(=O)NCc2ccccn2)cc1NC(=O)c1ccc(C)cc1	none
Cc1ccc(-n2nc(C)c3c2NC2=C(C(=O)CC(C)(C)C2)C3c2ccccc2OCC(=O)O)cc1 (configuration not stated)	rCAG binder 37 | rCAG binder conf 41 | DNA CAG counter 9.4
CCOc1cc(/C=C2\SC(=S)N(NS(=O)(=O)c3ccc(C)cc3)C2=O)ccc1O	rCAG binder 70 | rCAG binder conf 50 | DNA CAG counter 19
O=C(O)C(Cc1c[nH]c2ccccc12)N1C(=O)C2C3c4ccccc4C(c4ccccc43)[C@@H]2C1=O (some centres not stated)	rCAG binder 50 | rCAG binder conf 45 | DNA CAG counter 12
COC(=O)[C@]12C[C@H](CC(=O)NCc3cccc(C(F)(F)F)c3)C(=O)N(Cc3ccco3)C1=C[C@H](COCc1ccccc1)O[C@@H]2C	none (no result: ABHD5-PLIN5 inh)
